RORgamma inh: blocks mouse ROR gamma transcriptional activity; 310,000 compounds, 5.4% hits; Potency, µM (highest dose often 53.6 µM), for inactives: top-dose activity change, negative = inhibition, actives largely listed as inhibitors; P51450; Drosophila S2 Gal4-RORgamma UAS-luciferase reporter, 20 h; further: nearly all actives have a fitted effect of over 60% in size
Target sequence (P51450 whole entry, looked up, the tested form may be a part): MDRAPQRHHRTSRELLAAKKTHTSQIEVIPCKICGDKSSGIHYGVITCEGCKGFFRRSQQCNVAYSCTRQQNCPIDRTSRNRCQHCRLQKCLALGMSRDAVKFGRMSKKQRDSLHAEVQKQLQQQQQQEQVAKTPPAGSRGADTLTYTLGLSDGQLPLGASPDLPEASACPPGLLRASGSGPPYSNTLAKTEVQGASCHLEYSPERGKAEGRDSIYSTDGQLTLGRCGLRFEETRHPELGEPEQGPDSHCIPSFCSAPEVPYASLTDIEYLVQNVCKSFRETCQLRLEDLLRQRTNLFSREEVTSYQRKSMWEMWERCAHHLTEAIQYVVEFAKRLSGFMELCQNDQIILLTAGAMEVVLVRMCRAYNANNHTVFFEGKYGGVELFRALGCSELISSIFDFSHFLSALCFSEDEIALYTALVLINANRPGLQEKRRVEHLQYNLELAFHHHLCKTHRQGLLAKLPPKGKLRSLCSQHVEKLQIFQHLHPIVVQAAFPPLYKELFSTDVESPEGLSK
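Compounds are pin-transferred onto Drosophila Schneider cells expressing a copper-inducible Gal4–ROR gamma transactivation domain fusion. After 1 hr, copper sulfate is added to 700 uM final; luciferase is read 20 hr later.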
KinaseGlo FLuc: blocks Kinase-Glo luciferase, a counter-screen artifact. Kinase-Glo luciferase, ATP luminescence, 8 min. Potency, µM (titrated, usually from 38.3 µM), inactives show top-dose activity change, negative = inhibition, most hits filed as inhibitors. AID 1379. 200,000 compounds, 0.28% hits. Q27757; further: nearly all actives have a fitted effect of over 60% in size
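Light output from Kinase-Glo luciferase with luciferin and 10 uM ATP in 50 mM imidazole pH 7.2, KCl, MgCl2, Tween 20, BSA; compound pin-delivered, 8-min ambient incubation, then luminescence read.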
Gal4-VP16 FLuc: Gal4-VP16 reporter inhibition counter-screen; Drosophila S2 Gal4-VP16 UAS-luciferase, luminescence, 20 h; Potency, µM (doses to about 53.6 µM), for the others: at the top dose activity, negative = inhibition, usual class: inhibitors; 310,000 compounds, 3.5% hits; AID 2546;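 further: Gal4-VP16 expression switched on by copper sulfate through the metallothionein promoter; nearly all actives have a fitted effect of over 50% in size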
* marks the source's active call; other numbers are inactive results; ? = inconclusive; . = not tested or not shown; [ ] = another dose, or the depositor's remark. Compounds with a hit are over-represented: about 6.4% of the library has one in this group of screens. The call rests on the fitted dose curve; in most records, active means well fitted curve in the direction sought with a large enough effect; inconclusive means small, poorly fitted or top-dose-only effect, or another doubt; inactive means no such curve, though single readings can be large; an effect the other way counts as inactive or inconclusive. On the % scale 0 is the no-effect control and ±100 the full control effect; potency means the concentration at half of the fitted maximal effect.

SMILES	RORgamma inh	KinaseGlo FLuc	Gal4-VP16 FLuc
O=c1c(-c2nc3ccccc3s2)cccn1Cc1ccc(Cl)c(Cl)c1	-8%	6%	19%
CCOC(=O)/C=C/C(=O)OCC(=O)Nc1ccc([N+](=O)[O-])cc1	9%	.	-13%
COCCNc1nc(=S)[nH]c2cc(OC)c(OC)cc12	-19%	-7%	-4%
CC(=O)c1c(C)[nH]c(C(=O)NC(C)c2ccccc2)c1C (stereo not drawn)	6%	-1%	-4%
CCN(CC)Cc1cc(NC2=NS(=O)(=O)c3ccccc32)ccc1OC(=O)c1ccccc1	-15%	-1%	-18%
CC(C)(C)c1ccc(CN2N=Nc3ccccc3S2(=O)=O)cc1	23%	-2%	1.6µM*
COc1cc(SC#N)ccc1N=Cc1c(C)[nH]n(-c2ccc(C)c(C)c2)c1=O	4.5µM*	?	4.5µM*
CCOC(=O)N1CCN(Cc2cc(Cl)c3cccnc3c2O)CC1	0.13µM*	3%	0.089µM*
CCNC(=S)N/N=C/c1c(C)nn(-c2cccc(Cl)c2)c1Cl	1.4µM*	-4%	3.5µM*
CC(C)Cc1ccc(S(=O)(=O)NCC2CCCO2)cc1 (stereo not drawn)	?	.	-9%
CC1CN(c2ccc(NC(=S)Nc3ccc(N4CC(C)OC(C)C4)cc3)cc2)CC(C)O1 (stereo not drawn)	2.5µM*	.	8.9µM*
CCOC(=O)CNC(c1ccccc1)c1cc(Br)ccc1NC(=O)OCC (stereo not drawn)	9%	-4%	0%
CCN(CC)S(=O)(=O)c1ccc(N2CCCC2)c(NC(=O)Cc2cc(OC)c(OC)c(OC)c2)c1	22%	.	-16%
CC(C)(C)NC(=O)C(=O)NNC(=O)c1ccc(C(C)(C)C)cc1	8.9µM*	3%	?
O=C1CSC(=S)N1/N=C/c1cccc(C(F)(F)F)c1	7.9µM*	.	?
Cc1ccc(NC(=S)NC2CCN(Cc3ccccc3)CC2)cc1	13µM*	1%	?
COc1cc(CCC(=O)Nc2cccc(S(=O)(=O)N(C)C)c2)cc(OC)c1OC	20%	3%	7%
CC(=O)/C=C/c1ccc2ccccc2n1	10µM*	-12%	?
CCOC(=O)c1c(NC(=O)/C=C/C(=O)O)sc(C)c1-c1ccc(F)cc1	?	.	9%
COC(=O)N1CCC2(CCCN(c3ccc(-c4ccccc4)cc3)C2)CC1	6%	-3%	4%
CC1(C)CC(=O)C(C=NCc2ccccn2)=C(O)C1	7.1µM*	-2%	16µM*
O=C(COc1ccccc1Br)N1CCN(C(=O)c2ccco2)CC1	31%	.	7%
O=C(O)/C=C/c1cn(Cc2ccccc2)nc1-c1ccccc1	14%	8%	-3%
Cc1sc(NC(=O)CN2CCOCC2)c(C#N)c1C	18%	.	0%
CCNC(=S)NNC(=O)c1ccncc1	?	-1%	-10%
SMILES	RORgamma inh	KinaseGlo FLuc	Gal4-VP16 FLuc
COCc1cc(=O)[nH]c(-c2csc(C)n2)n1	-15%	.	0%
CO/N=C\[C@@H](NS(=O)(=O)c1ccc(C)cc1)[C@H](C)/C=C\CC(=O)OC	8%[10 µM]	.	8%[10 µM]
COc1ccc(/C=N/N2CCN(c3ccc(Cl)cc3)CC2)cc1	-12%[1.91 µM]	.	-1%
O=C(CSc1nnc(SCc2ccccc2)s1)NNC(=S)Nc1ccccc1	14µM*	6%	13µM*
COC(=O)Cc1ccc(NC(=S)Nc2ccc(N3CCOCC3)cc2)cc1	-39%	0%	-6%
Cc1ccc(CNC(=O)Cc2cccs2)cc1	25%	-3%	14%
CC1(C)CC(=O)c2cnn(-c3nc4ccccc4[nH]3)c2C1	8.9µM*	-1%	?
Cc1ccc(NC(=Nc2ccc(Br)cc2)N2CCOCC2)cc1C	1%	.	-3%
O=[N+]([O-])c1ccc(N2CCN(CC3CCCCC3)CC2)cc1	-1%	.	2%
Cc1noc(C)c1-c1ccc2ncnc(NCc3cccnc3)c2c1	-38%	.	-6%
COc1cccc([C@@H]2Oc3ccc(Br)cc3C(=O)[C@H]2OC(=O)NS(=O)(=O)c2ccc(C)cc2)c1	-6%	1%	7%
COc1ccccc1-c1cc(C(F)(F)F)nc(S(=O)(=O)CCCC(=O)N2CCOCC2)n1	5.6µM*	1%	7.1µM*
Cc1[nH]c2c(C)cccc2c1CCNC(=O)c1ccc2c(c1[N+](=O)[O-])C(=O)c1ccccc1C2=O	6.3µM*	0%	?
Cc1cc(Cl)c(S(=O)(=O)N2CCN(c3ccccn3)CC2)cc1OCC(=O)NC1CCCCC1	36%	.	-13%
O=C(NC(=S)Nc1ccccc1F)C1CCCCC1	8.9µM*	.	7.9µM*
Fc1ccccc1CN1CCCN(C(=S)Nc2cccc(Cl)c2)C1	7.1µM*	4%	?
CSC(=S)N/N=C/c1ccc(Br)cc1	0.32µM*	1%	1.8µM*
O=C(c1cc2ccccc2o1)c1cccs1	?	-3%	22%
COc1ccc2[nH]c(C)cc(=O)c2c1	-3%	-1%	-11%
COc1cccc(NC(=S)N(CCC(C)C)C2CCN(C(C)=O)CC2)c1	-21%	.	-11%
FC(F)(F)c1cccc(NC(=S)NNC(=S)Nc2cccc(C(F)(F)F)c2)c1	-12%	.	-29%
CC[N+](CC)(CC)CCCCOc1ccc2c(c1)C(=O)c1cc(OCCCC[N+](CC)(CC)CC)ccc1-2	1%	.	11%
Cc1noc(C)c1CSc1ncnc2sc3c(c12)CCCCC3	7.9µM*	-1%	?
CN(C)c1nc(N/N=C/c2ccccc2O)nc(Nc2ccc(F)cc2)n1	0.22µM*	.	1.1µM*
O=C(CCCc1ccccc1)NCc1cn2ccsc2n1	?	3%	25%
SMILES	RORgamma inh	KinaseGlo FLuc	Gal4-VP16 FLuc
COc1cc(C(=S)N2CCOCC2)ccc1OC(=O)c1cc(OC)c(OC)c(OC)c1	-8%	.	-18%
O=C(c1ccc(C(F)(F)F)cc1)N1CCC(=O)N([C@H](COCc2ccc(C(F)(F)F)cc2)Cc2ccccc2)CC1	?	4%[39.9 µM]	-9%[40.7 µM]
Cc1cccc(NC(=S)NC(C)C(c2ccccc2)N2CCN(C)CC2)c1C (stereo not drawn)	11µM*	4%	-8%
C[C@H](Br)C(=O)Nc1ccc(C(=O)O)c(O)c1	.	-3%[7.66 µM]	.
Cc1ccc(S(=O)(=O)NCCNC(=O)c2ccc(C)nc2)cc1	-30%	.	12%
COC(=O)C1CSC(C(=O)OC)N1C(=O)CN1CCN(c2ccc(OC)cc2)CC1 (stereo not drawn)	1%	0%	7%
N#CC(=NCCO)C1=C(O)c2ccccc2C1=O	.	4%[7.66 µM]	.
C=CCN1C(=O)C(=O)N(Cc2nc3ccccc3s2)C1=O	11%	.	19%
O=C(Nc1ccc(C(=O)NC2CCCCC2)cc1)c1cccnc1	20%	0%	-14%
Cc1ccc(S(=O)(=O)Nc2ccc(O)c(Sc3ncn[nH]3)c2)cc1	-2%	-3%	6%
Oc1c(Cl)cc(Cl)cc1C=Nc1ccc2c(c1)OCCO2	14µM*	-14%	-20%
CCn1ccnc1CN1CCN(CCC(C)C)C(CCO)C1 (stereo not drawn)	0%	0%	-6%
COc1ccc2nc(N=Nc3ccc(O)c4ccccc34)sc2c1	1.6µM*	-20%	5µM*

Screening results as filed in PubChem.
